# Source: PubChem BioAssay (The Scripps Research Institute Molecular Screening Center)
# A selection: hits, their analogues and other compounds. The true share with any hit is near 1.1%.
# NCOA1 inh = SRC1 coactivator transcriptional activity inhibitors, primary screen, cell-based, luminescence | 360,000 compounds, 0.12% hits | HEK293 GAL4-SRC1 luciferase reporter | Nuclear receptor coactivator 1 (Homo sapiens), Q15788 | inhibition, % at 3.6 µM;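 active means inhibition above the campaign mean plus 3 SD, with each screening campaign given its own cutoff, cut at about 60% in these data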;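 further: 0% = DMSO treated cells and 100% = gossypol at 36 µM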
# GalR3 antagonist = GalR3 antagonists in HEK293 cells, primary screen, cell-based, fluorescence readout; AID 651719, 2012; HEK293 GalR3-CNG cAMP membrane potential fluorescence; galR3 body fused to GalR1 C-terminus; inhibition, % at 3 µM; Galanin receptor type 3 (Homo sapiens), O60755; 360,000 compounds, 0.44% hits;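 active means inhibition above the screen-wide average plus 3 SD, cut at about 13% in these data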;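 further: forskolin and galanin both at EC90 stimulate the cells; cAMP rise reported by CNG channel membrane potential dye signal; 0% = forskolin plus galanin with DMSO and 100% = forskolin alone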
# SRC3 inh = SRC3 coactivator transcriptional activity inhibitors, primary screen, cell-based, luminescence. HEK293 GAL4-SRC3 luciferase reporter. inhibition, % at 3.6 µM. 360,000 compounds, 0.17% hits;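 active means inhibition above a per-campaign cutoff, the mean of all compounds plus 3 SD, cut at about 60% in these data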;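 further: 0% = DMSO-treated cells and 100% = gossypol-treated cells at 36 µM; higher means less SRC3-driven luciferase light from the GAL4 reporter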
# NCOA2 inhibitor = inhibition of GAL4-SRC2 driven luciferase reporter, primary screen, SRC2 inhibitor project, cell-based, luminescence; Nuclear receptor coactivator 2 (Homo sapiens), Q15596; HEK293 GAL4-SRC2 luciferase reporter; inhibition, % at 9 µM; 370,000 compounds, 0.17% hits;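 active means inhibition above the mean inhibition of all tested compounds plus 3 SD, set per campaign, cut at about 52% in these data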;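 further: 0% = DMSO treated cells and 100% = cells given Gossypol at 36 µM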
# COUP-TFII inh = NR2F2 transcriptional activity inhibitors, primary screen, cell-based, luciferase reporter, HEK293T, luminescence; COUP transcription factor 2 (Homo sapiens), P24468; HEK293T NGFI-A luciferase reporter; inhibition, % at 8.6 µM; 370,000 compounds, 0.7% hits;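 active means inhibition above a per-plate cutoff, mean inhibition of test wells between control levels plus 3 SD, cut at about 38% in these data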;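 further: cells cotransfected with COUP-TFII expression vector driving the NGFI-A reporter; 0% = median of COUP-TF2 test wells and 100% = reporter-only cells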
# Target sequence (P24468 whole entry, looked up): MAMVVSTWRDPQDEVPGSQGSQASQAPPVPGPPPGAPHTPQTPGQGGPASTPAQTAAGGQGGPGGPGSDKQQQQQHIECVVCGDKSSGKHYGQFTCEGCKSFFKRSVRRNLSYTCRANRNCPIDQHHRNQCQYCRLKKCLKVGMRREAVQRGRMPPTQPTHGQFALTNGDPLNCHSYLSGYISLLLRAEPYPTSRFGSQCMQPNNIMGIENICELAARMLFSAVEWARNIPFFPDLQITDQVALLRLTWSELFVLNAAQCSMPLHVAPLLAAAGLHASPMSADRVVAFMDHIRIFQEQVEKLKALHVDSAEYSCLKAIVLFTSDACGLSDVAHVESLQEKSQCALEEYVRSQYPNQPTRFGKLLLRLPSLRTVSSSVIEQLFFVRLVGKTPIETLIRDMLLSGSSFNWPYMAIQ
# LRH-1 inv ag = LRH-1 (NR5A2) inverse agonists, primary screen, cell-based, luminescence, HEK293T, StAR-luciferase reporter | inhibition, % at 3.6 µM | 360,000 compounds, 0.13% hits | Nuclear receptor subfamily 5 group A member 2 (Homo sapiens), O00482 | LRH-1 transfected, 24 h | AID 602396, 2012;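 active means inhibition above the mean inhibition of all tested compounds plus 3 SD, cut at about 73% in these data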;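 further: 0% = DMSO wells and 100% = reporter-only cells lacking LRH-1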
# GalR3 antag conf = GalR3 antagonist hit confirmation, cell-based, fluorescence, triplicate. shares compounds with GalR3 antagonist. HEK293 GalR3 CNG cAMP biosensor, membrane potential fluorescence; galR3 fused to GalR1 carboxy tail; challenged with forskolin and galanin at EC90. inhibition, % at 3 µM. 1,600 compounds, 59% hits;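 active means inhibition above the primary screen's cutoff, the mean inhibition of all screened compounds plus 3 SD, cut at about 13% in these data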;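 further: 0% = forskolin plus galanin and 100% = forskolin alone with DMSO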
# CNG parental = nonspecific cAMP agonists in parental HEK-CNG cells, counter-screen for GalR3 antagonist project, cell-based, fluorescence, high throughput; shares compounds with GalR3 antagonist; HEK293-CNG parental cells, cAMP membrane potential fluorescence; normalised: DMSO wells 0%, forskolin wells 100%; activation, % at 3 µM; 1,600 compounds, 10% hits; AID 652268, 2013; in the data active means activation above about 1.3%
# VP16 Luc counter = Gal4-VP16 luciferase reporter inhibitors, counter-screen for COUP-TFII antagonist project, cell-based, luminescence, HEK293; shares compounds with COUP-TFII inh; 2,500 compounds, 25% hits; inhibition, % at 8.5 µM; in the data active means inhibition above about 13%
# NR2F2 inh conf = NR2F2 transcriptional activity inhibitors, confirmation, cell-based, luciferase reporter, HEK293, triplicate; shares compounds with COUP-TFII inh; HEK293 NGFI-A luciferase reporter, luminescence; inhibition, % at 8.5 µM; 2,500 compounds, 45% hits; AID 687008, 2013;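 active means mean inhibition over three repeats above a set limit taken from the earlier primary screen, cut at about 38% in these data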;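 further: 100% = cells given the luciferase reporter alone without the COUP-TF2 vector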
# The depositor's hits bear a star; . = no result given.
SMILES,NCOA1 inh,GalR3 antagonist,SRC3 inh,NCOA2 inhibitor,COUP-TFII inh,LRH-1 inv ag,GalR3 antag conf,CNG parental,VP16 Luc counter,NR2F2 inh conf
COc1ccc2c(C)c(CC(=O)N3C[C@H]4C[C@@H](C3)c3cccc(=O)n3C4)c(=O)oc2c1C,-53,20*,-11,-1,8,-1,4,0,.,.
N#CC1c2ccccc2-n2nncc2CN1Cc1cc(Cl)cc(Cl)c1 (stereo unspecified),83*,-4,91*,86*,84*,93*,.,.,56*,64*
CC(NCC#Cc1ccccc1)C(O)c1ccccc1 (stereo unspecified),-24,16*,-44,-3,-31,3,35*,1,.,.
O=C(NC1CONC1=O)OCC(Cl)(Cl)Cl (stereo unspecified),3,-2,4,5,10,9,.,.,.,.
CC12CCC3C(CCC4(O)CC(O)CCC34C=O)C1(O)CCC2C1=CC(=O)OC1 (stereo unspecified),65*,18*,65*,37,71*,96*,47*,4.2*,24*,64*
Cc1ccc(Cn2nc(C(=O)Nc3ccc(Br)cc3)cc2C)cc1,-41,92*,-39,-37,53*,14,104*,1,-143,19
CCOC(=O)[C@]12Cc3c(cc(OC)c(OC)c3OC)[C@H]1N(C(C)C)C(=O)c1cc(OC)ccc12,.,0,.,-17,5,6,.,.,.,.
COC(=O)C1=C(c2ccc(-c3ccccc3)c(F)c2)C[C@@H]2CC[C@H]1N2C(=O)N1CCCC1,5,-8,12,19,67*,40,.,.,-5,47*
C=C1C2C[C@H](O)C(C)(C)[C@@]2(O)[C@H](O)C[C@]23C[C@@](C)(O)[C@H](CC[C@H]12)[C@H]3OC(C)=O (stereo partly specified),-7,-1,7,-24,0,12,.,.,.,.
CC(=O)[C@H]1CCC2C3CC[C@H]4C[C@@H](O)CC[C@]4(C)C3CC[C@@]21C (stereo partly specified),-6,-3,-1,-15,1,4,.,.,.,.
N#CC12c3ccccc3C(=O)N1Cc1cnnn1-c1ccccc12 (stereo unspecified),-3,-2,20,3,-8,-3,.,.,.,.
O=C(c1ccco1)N1Cc2ccccc2-n2nncc2C1,-34,-5,-18,18,-6,-23,.,.,.,.
CC12CCC3C(CCC4(O)CC(O)CCC34C=NO)C1(O)CCC2C1=COC(=O)C1 (stereo unspecified),87*,23*,89*,42,81*,99*,.,.,43*,69*
CCCC(=O)N1c2ccc(Cl)cc2C(c2ccccc2)=NCC1C(=O)NC(C)(C)C (stereo unspecified),.,.,.,16,4,.,.,.,.,.
O=C1C(Br)C2CCC1C2C(=O)O (stereo unspecified),10,-5,-15,2,-3,-24,.,.,.,.
C=CCn1c(O)c(C(CC)=Nc2cccc(C(=O)O)c2)c(=O)[nH]c1=O,-8,15*,10,12,-10,-9,5,0,.,.
CC1C(OC(=O)CCC(=O)NC(C)(C)CO)O[C@H]2OC3(C)CC[C@H]4[C@H](C)CCC1C24OO3 (stereo partly specified),55,-10,54,6,46*,90*,.,.,7,50*
COc1cc2c(cc1OC)C13CCN4C=C5CCOC6CC(=O)N2C1C6C5CC43 (stereo unspecified),2,1,12,10,5,-7,.,.,.,.
O=c1[nH]c(O)c(C=Nc2cccc(F)c2)c(=O)[nH]1,1,-7,-9,-1,16,16,.,.,.,.
C[C@]12CC[C@H]3C(CCC4(O)CC(O)CC[C@]34C=O)C1=CC[C@H]2c1ccc(=O)oc1 (stereo partly specified),26,17*,44,-17,36,40,42*,2.7*,.,.
CC1=C(O)C(=O)C=C2C1=CC=C1C2(C)CCC2(C)C3CC(C)(C(=O)O)CCC3(C)CCC12C (stereo unspecified),1,-4,-9,-35,79*,93*,.,.,81*,83*
COc1ccc(-n2nnnc2C(c2cc3ccccc3o2)N2CCC(n3c(=O)[nH]c4ccccc43)CC2)cc1 (stereo unspecified),37,42*,60,42,99*,44,27*,0,-3,60*
COc1ccc(OC)c(NC(=O)N2C[C@H]3C[C@@H](C2)c2cccc(=O)n2C3)c1,-8,2,-34,12,-9,-30,.,.,.,.
COc1cc(C2c3cc4c(cc3CC3COC(=O)C32)OCO4)cc(OC)c1O (stereo unspecified),1,1,24,-1,-69,13,.,.,.,.
CCOC(=O)[C@]12Cc3cc(Cl)ccc3[C@H]1N(C1CCCCC1)C(=O)c1cc(OC)ccc12,.,20*,.,-2,59*,97*,46*,4.3*,53*,60*
SMILES,NCOA1 inh,GalR3 antagonist,SRC3 inh,NCOA2 inhibitor,COUP-TFII inh,LRH-1 inv ag,GalR3 antag conf,CNG parental,VP16 Luc counter,NR2F2 inh conf
CC1(C)CN2C(c3ccc(Cl)cc3)N2C1 (stereo unspecified),3,-2,11,6,15,-8,.,.,.,.
CC12CCC(O)CC1CCC1C2CCC2(C)C(C(=O)CO)CCC12 (stereo unspecified),-3,2,-7,1,19,5,.,.,.,.
Cc1c(C(=O)N2CCC3(CC2)OCCO3)sc2ncnc(N3CCN(c4ccccn4)CC3)c12,19,1,34,-3,3,-2,.,.,.,.
COC1=CC(=O)[C@]2(C=C1OC)OC[C@@H]1Oc3c(ccc4c3C=CC(C)(C)O4)C(=O)[C@@H]12,.,41*,.,1,73*,.,98*,0,.,.
CCN1CCN(c2ncnc3ccc(Br)cc23)CC1,51,-8,38,39,42*,19,.,.,11,23
COC(=O)C1=C(c2ccc(-c3ccccc3)c(F)c2)C[C@@H]2CC[C@H]1N2C(=O)NCCOc1ccccc1,2,-8,24,16,9,-2,.,.,.,.
